Screening results deposited in PubChem BioAssay by several laboratories.
MRP resist rev = reversal of MRP1-mediated doxorubicin resistance, primary screen, H69AR cells, doxorubicin co-treatment; H69AR cells + 2 uM doxorubicin, CellTiter-Glo, 72 h; differential viability (reversal), % at 10 µM; 85,000 compounds, 0.04% hits; AID 602, 2007;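 active = viability drop by adding the cancer drug above about 55%, with treated viability meeting a 40% cutoff, limit read from the data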;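 note: viability without doxorubicin minus viability with 2 µM doxorubicin for each compound; larger differential means the compound sensitizes cells more to doxorubicin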
ERb SRC1 inh = inhibitors of ERβ-SRC1 coactivator interaction, primary screen, biochemical, TR-FRET, ERβ LBD, SRC-1 peptide; TR-FRET ER-beta LBD / SRC1-Cy5 peptide binding; receptor agonist-loaded with 1 µM estradiol; Estrogen receptor beta (Homo sapiens), Q92731; inhibition, % at 25.6 µM; AID 633, 2007; 86,000 compounds, 1.3% hits;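 active = compounds whose percent inhibition of the receptor-coactivator binding signal exceeds about 50% in the single-dose screen, limit read from the data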;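 note: 0% = receptor plus peptide wells without compound and 100% = peptide-only wells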
ERa SRC1 pot = enhancers of ERα–SRC-1 coactivator binding, primary screen, biochemical, TR-FRET, ERα LBD, low estradiol. 86,000 compounds, 1.3% hits. Estrogen receptor (Homo sapiens), P03372. coactivator binding (% of control), % at 25.6 µM. TR-FRET ERalpha-LBD/SRC-Cy5 coactivator binding, 2 h; 100 = basal binding, no effect; in the data active = activity above about 200%;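 note: binding measured in presence of low estradiol as agonist stimulus; 0% = peptide alone without receptor and 100% = receptor with peptide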
Target sequence (P03372 whole entry, looked up, the tested form may be a part): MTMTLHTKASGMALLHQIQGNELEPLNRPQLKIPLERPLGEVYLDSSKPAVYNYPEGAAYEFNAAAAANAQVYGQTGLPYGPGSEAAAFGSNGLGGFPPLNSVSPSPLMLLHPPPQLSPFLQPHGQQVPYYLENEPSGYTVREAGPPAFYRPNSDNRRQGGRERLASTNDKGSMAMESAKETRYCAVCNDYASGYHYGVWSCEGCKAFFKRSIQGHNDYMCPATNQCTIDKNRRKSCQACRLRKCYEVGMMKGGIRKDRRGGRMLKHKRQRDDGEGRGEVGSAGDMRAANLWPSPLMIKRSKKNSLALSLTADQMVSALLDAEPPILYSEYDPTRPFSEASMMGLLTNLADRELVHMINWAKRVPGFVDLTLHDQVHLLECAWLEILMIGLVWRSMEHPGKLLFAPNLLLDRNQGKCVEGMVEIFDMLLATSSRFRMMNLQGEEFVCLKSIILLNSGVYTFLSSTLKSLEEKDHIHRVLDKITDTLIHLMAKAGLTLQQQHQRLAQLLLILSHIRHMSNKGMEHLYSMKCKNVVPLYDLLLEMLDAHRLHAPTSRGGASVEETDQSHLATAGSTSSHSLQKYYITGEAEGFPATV
ERa coact inh = ERα–SRC-1 coactivator interaction inhibitors, primary screen, biochemical, TR-FRET, ERα LBD, estradiol-bound; inhibition, % at 25.6 µM; Estrogen receptor (Homo sapiens), P03372; TR-FRET ER-alpha LBD / SRC-1 peptide; 86,000 compounds, 1.7% hits; in the data active = inhibition above about 50%;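 note: 0% = receptor plus peptide control and 100% = peptide only without receptor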
MRP1 act = H69AR viability gain despite doxorubicin, primary screen, MRP-1 activator project, H69AR cells, CellTiter-Glo; viability rescue; viability increase, % at 10 µM; 140,000 compounds, 0.61% hits;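 active = viability gain under doxorubicin at or above a set limit, the compound median plus 3 SD, cut at about 4.7% in these data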;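 note: MRP-1 overexpressing cells given doxorubicin 25 µM after compound pretreatment; 18-22 h compound pretreatment then 72 h with doxorubicin before readout; 0% = doxorubicin-only wells and 100% = vehicle-treated cells without doxorubicin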
Numbers without * were called inactive; · = no result given; [ ] = remark or other dose. This is a sample that favours compounds with a hit; in the whole collection about 2.7% have one here.

SMILES	MRP resist rev	ERb SRC1 inh	ERa SRC1 pot	ERa coact inh	MRP1 act
CC(/C=C1\N=C(SCc2ccccc2Cl)SC1=O)=C\c1ccccc1	·	·	·	·	-1.2
O=C(CCC1N=C2c3ccccc3N=C(SCc3cccc(Cl)c3)N2C1=O)NCc1ccco1 (centres undefined)	13.3	22.9	256.7*[fluorescence artefact?]	39.2	-4.1
Cc1onc(-c2ccccc2Cl)c1C(=O)Nc1ccccc1N1CCOCC1	-2.1	-7.8	102.8	1.1	-0.6
CC(OC(=O)c1snc(C(=O)NC2CCCCC2)c1N)C(=O)NC(C)(C)C (centres undefined)	-12.9	0.1	120.1	1.6	6.2*
CC(C)Cc1nc2oc3c(N4CCN(C)CC4)ncnc3c2c2c1CCCC2	-3.5	7.4	77.1	2.0	-0.6
O=C(NCc1ccco1)c1cccc(S(=O)(=O)N2CCOCC2)c1	-38.9	2.0	109.0	-1.4	-0.6
COc1ccc(C(C)NC(=O)C2C(=O)NC3(C)CC2c2ccccc2O3)cc1 (centres undefined)	10.7	-3.5	94.9	3.2	-2.7
CCc1nccn1C(=O)c1cnn2c(C(F)F)cc(-c3ccc(C)cc3)nc12	·	·	·	·	6.0*
CC(=O)c1c(C)[nH]c(C(=O)OCC(=O)N2CCc3ccccc32)c1C	2.6	16.2	229.0*	12.3	-0.8
O=C(CCc1c[nH]c2ccccc12)NC1CC1	0.8	-7.3	95.8	-1.8	-3.6
Cc1ccc(Nc2nnc(SCc3cc(=O)n4cc(C)ccc4n3)s2)cc1	·	·	·	·	-1.9
CN(C)C(=O)c1ccccc1-c1ccccc1	3.4	-6.2	240.9*	-2.5	-2.3
O=C(CNC1CCCCCC1)c1cccs1	·	·	·	·	-0.5
CCOC(=O)N1CCN(c2cc(NCCC(=O)O)c3c4c(onc24)-c2ccccc2C3=O)CC1	-18.1	65.0*[fluorescence artefact?]	51.0	9.7	-3.6
COc1ccc(NC(=O)c2ccccc2NC(=O)COc2ccccc2)cc1	4.5	38.0	211.4*[fluorescence artefact?]	56.3*[fluorescence artefact?]	-1.8
COc1ccc(Cl)cc1NC(=O)CSc1nnc(COc2ccccc2)n1N	19.8	16.6	101.9	-7.2	7.8*
COc1cc2nc(N3CCNCC3)nc(N)c2cc1OC	0.9	-7.8	88.5	86.9*[fluorescence artefact?]	-2.3
O=C(Nc1ccc(N2CCCC2)cc1)c1ccccc1F	-15.7	79.5*[fluorescence artefact?]	17.4	96.2*[fluorescence artefact?]	-0.8
O=C(/C(=C/O)N=Nc1ccccc1)c1ccncc1	0.4	1.5	89.8	12.9	6.3*
CC1(C)Cc2nc3sc4c(SCC(=O)NCc5ccccc5)ncnc4c3cc2CO1	-4.1	41.6	431.1*[fluorescence artefact?]	27.8	-1.7
CN(C(=O)c1c(Br)cnn1C)C12CC3CC(CC(C3)C1)C2	·	·	·	·	-2.6
O=C(CN1C(=O)S/C(=C\c2ccc(Cl)cc2)C1=O)NNC(=O)c1ccccc1O	·	·	·	·	7.7*
O=C(COC(=O)c1ccccc1NC(=O)C1CC1)c1ccc2c(c1)OCCO2	·	·	·	·	2.2
O=c1c(-c2nnc(SCc3ccc(Cl)cc3)o2)cccn1Cc1ccccc1	·	·	·	·	5.4*
COc1ccc(C(NC(=O)C2CCCCC2)c2c(O)ccc3ccccc23)cc1 (centres undefined)	·	·	·	·	-3.5
SMILES	MRP resist rev	ERb SRC1 inh	ERa SRC1 pot	ERa coact inh	MRP1 act
Cc1cc(Cl)cc(Br)c1OCCCN1C(=O)NC(C)(C)C1=O	7.3	-0.5	110.1	4.4	-0.4
COC(=O)c1ccc(OC)c(CSc2nnc(COc3ccccc3)o2)c1	10.9	-5.5	101.8	-4.1	1.0
CC1CCC(NC(=O)Cn2c3c(c(-c4ccccc4Cl)cc2=O)CCC3)CC1 (centres undefined)	-0.7	3.3	97.6	2.5	8.2*
Cc1ccc(S(=O)(=O)N2CCC(C(=O)N[C@H](C(=O)NCc3ccco3)C(C)C)CC2)cc1	27.9	50.3*[fluorescence artefact?]	97.9	57.4*[fluorescence artefact?]	-0.8
Cc1ccc(-c2nc3sc4c(c3c(=O)n2N)CC(C)(C)OC4)cc1	4.3	4.2	91.0	-3.9	2.6
Cc1ccc2c(c1)N(CC(=O)NC1CCCc3ccccc31)C(=O)CO2 (centres undefined)	-0.1	17.3	92.7	66.8*	-2.3
O=C(Cc1cnn(-c2ccccc2)c1)c1ccc(O)c(O)c1O	-3.8	84.8*[fluorescence artefact?]	55.9	78.0*[fluorescence artefact?]	-3.3
CCOc1ccc(NC(=O)c2oc3ccccc3c2NC(=O)C2CC2)cc1	-11.8	-27.3	114.8	-25.2	·
COC(=O)c1sccc1NC(=O)Cc1ccc(Br)cc1	·	·	·	·	0.5
CC(C)(C)S(=O)(=O)c1ccc(S(=O)(=O)C(C)(C)C)s1	1.8	-9.9	113.2	-10.8	1.2
O=C(c1cnccn1)N1CCc2ccccc21	-3.3	97.0*[fluorescence artefact?]	23.0	79.5*[fluorescence artefact?]	-0.3
O=C(NC1CC1)C1CCN(c2ncnc3c2sc2cccc(F)c23)CC1	·	·	·	·	-4.3
CC(/C=C1\SC(=O)N(CC(=O)Nc2ccc(O)cc2)C1=O)=C\c1ccccc1	·	·	·	·	8.7*
COc1ccccc1OCC(=O)c1[nH]c(C)c(C(C)=O)c1C	-1.6	73.8*[fluorescence artefact?]	41.7	68.9*[fluorescence artefact?]	-2.3
O=C1c2ccccc2-c2onc3c(Oc4ccccc4)cc(O)c1c23	-21.0	70.7*[fluorescence artefact?]	16.4	73.8*[fluorescence artefact?]	-3.0
O=C(CC1CS(=O)(=O)CC1CC(=O)Oc1ccccc1F)Oc1ccccc1F (centres undefined)	·	·	·	·	-1.5
Cc1nn(C(=O)c2ccco2)c(C)c1CN1C(=O)c2ccccc2C1=O	-4.3	8.2	200.3*[fluorescence artefact?]	27.8	-0.6
CCOC(=O)c1c(NS(=O)(=O)c2ccc(Br)cc2)sc2c1CCC2	-2.2	55.7*	42.0	60.6*[fluorescence artefact?]	-4.5
CC(=O)Nc1ccc2nc(-c3cccs3)[nH]c2c1	8.2	13.6	78.1	14.3	-4.2
C=CCOC(=O)c1sc(N2C(=O)c3oc4ccccc4c(=O)c3C2c2ccco2)nc1C (centres undefined)	2.5	61.1*	37.8	53.8*	·
CCOC(=O)c1c(NC(=O)CSc2nnc(C)s2)sc2c1CCN(C)C2	-8.4	48.0	91.8	85.5*[fluorescence artefact?]	-2.4
CN1CCc2nc3sc(C(=O)C45CC6CC(CC(C6)C4)C5)c(N)c3cc2C1	·	·	·	·	-5.2
Cc1ccc(-c2nnc3n2N=C(c2ccc(Br)cc2)CS3)cc1	-6.8	29.6	94.5	65.8*	-1.5
CCOC(=O)C(C(=O)Nc1cccc(C)n1)C1CCCCC1 (centres undefined)	1.1	29.6	109.3	24.1	2.8
COc1cccc(NC(=O)C2CCCN(S(=O)(=O)c3ccc(-n4cnnn4)cc3)C2)c1 (centres undefined)	1.6	-2.2	135.1	-5.7	-2.3
CC1(C)Cc2nc3sc4c(N(CCO)CCO)ncnc4c3cc2CO1	·	·	·	·	-1.1
Cc1cc2cc(CNC(=O)c3cccs3)ccc2n1C	7.5	46.8	64.6	74.8*[fluorescence artefact?]	-1.8
COc1cccc(-c2nc(C(N)=O)c3[nH]c(=O)n(-c4cccc(Cl)c4)c3n2)c1OC	-15.5	-2.6	109.0	5.9	-3.3
Cn1nc(CC(=O)Nc2ncc(Br)s2)c2ccccc2c1=O	18.8	50.2*	87.8	35.8	-3.4
